# Screens as filed in PubChem BioAssay.
# Rows were chosen to be rich in hits. Some 22% of all compounds tested hit in one or more screens of this group.
# CYP2C19 inhib: blockers of cytochrome P450 2C19 activity – biochemical, luminescence, ADME assay, primary screen; P33261; CYP2C19 Supersomes, luciferin-H EGE luminescence, 30 min; inhibition, % at 5 µM; 21% of 96,000 active;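 active = CYP2C19 inhibition above a set limit at 5 µM in the primary screen, cut at about 50% in these data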;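 also: plate controls were negative control wells for no effect and 2.5 mM tranylcypromine positive control for full effect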
# CYP2C19 act: human CYP2C19 activators, primary screen, biochemical, luminescence; Cytochrome P450 2C19 (Homo sapiens), P33261; recombinant CYP2C19, luciferin-H EGE luminescence; stronger effect = higher value; 0 = fully inhibited enzyme, 1 = untreated enzyme; activation factor at 5 µM; 96,000 tested, under 10 active; AID 1025, 2008;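 active = activation factor of at least 2 at 5 µM in the primary screen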;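 also: 0 = wells with 2.5 mM tranylcypromine and 1 = vehicle-only wells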
# CYP2C9 inhib: blockers of cytochrome P450 2C9 activity – biochemical, luminescence, ADME assay, primary screen | CYP2C9 Supersomes, luciferin-H conversion | inhibition, % at 5 µM | 20% of 96,000 active;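 active = blocking of liver enzyme CYP2C9 beyond about 50% at 5 µM, limit read from the data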
# Target sequence (P11712 whole entry, looked up): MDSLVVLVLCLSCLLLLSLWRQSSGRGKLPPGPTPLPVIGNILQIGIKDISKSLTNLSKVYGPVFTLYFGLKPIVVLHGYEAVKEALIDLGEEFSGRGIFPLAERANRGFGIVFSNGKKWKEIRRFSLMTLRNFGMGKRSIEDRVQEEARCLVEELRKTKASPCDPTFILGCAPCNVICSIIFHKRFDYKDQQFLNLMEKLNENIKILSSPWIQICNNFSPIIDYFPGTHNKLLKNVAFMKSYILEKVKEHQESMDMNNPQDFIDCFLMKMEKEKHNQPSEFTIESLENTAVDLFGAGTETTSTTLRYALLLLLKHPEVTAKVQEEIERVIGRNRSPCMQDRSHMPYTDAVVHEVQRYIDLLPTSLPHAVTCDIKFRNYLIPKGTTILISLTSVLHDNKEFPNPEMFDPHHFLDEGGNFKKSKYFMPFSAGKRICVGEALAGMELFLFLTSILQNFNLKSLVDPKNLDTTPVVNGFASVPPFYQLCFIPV
# cytoskel mod: modifiers of F-actin cytoskeleton organization, primary screen, imaging, HUVEC, phalloidin staining, high-content imaging | HUVEC TNFa F-actin phalloidin imaging | inhibition, % at 2 µM | 0.18% of 91,000 active;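 active = inhibition above the batch mean plus 3 SD and confirmed as a hit by visual image inspection, cut at about 30% in these data, passing the limit was not always enough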
# CYP2C9 act: human CYP2C9 activators, primary screen, biochemical, luminescence. recombinant CYP2C9, luciferin-H conversion; stronger effect = higher value; factor 1 = untreated enzyme, 0 = blocked. activation factor at 5 µM. Cytochrome P450 2C9 (Homo sapiens), P11712. 1.4% of 96,000 active;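 active = activation factor of 2 or more for CYP2C9 at a 5 µM dose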;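 also: 0 = sulfaphenazole-blocked wells and 1 = vehicle-only wells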
# E-sel TNF inh: E-selectin induction blockers in HUVEC – imaging, immunofluorescence, high content, primary screen; inhibition, % at 2 µM; HUVEC TNFa-induced E-selectin immunofluorescence; 0.71% of 120,000 active;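 active = inhibition above the batch mean plus 3 SD, and confirmed as a hit on visual image review, cut at about 43% in these data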;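 also: 0% = TNF-stimulated DMSO wells and 100% = unstimulated control wells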
# The depositor's hits bear a star; x = no result shown.
SMILES,CYP2C19 inhib,CYP2C19 act,CYP2C9 inhib,cytoskel mod,CYP2C9 act,E-sel TNF inh
Brc1ccc(-n2cccc2/C=N/n2cnnc2)cc1,74.4*,0.3,52.8*,11.9,0.5,x
CC1(O)N(Cc2ccccc2)C(=O)OC12CCCCC2 (stereo not given),74.2*,0.3,9.8,4.5,0.9,x
COC(=O)c1cc(OC)c(OC)cc1NC(=O)Nc1ccccc1OC,-13.5,1.1,-30.3,13.3,1.3,-34.6
Cc1ccc(N2CCN(C(=O)c3ccccc3Br)CC2)c(C)c1,98.2*,0,62.3*,2.4,0.4,1.9
CC1CCCCN1CCCNC(=O)c1ccc2c(=O)n(CCc3ccccc3)c(=O)[nH]c2c1 (stereo not given),87.1*,0.1,79.4*,-20.3,0.2,-27.0
COc1ccc(/C=C/C(=O)c2ccc(O)cc2)cc1COc1ccc(F)cc1,-0.4,1,5.5,0.1,0.9,10.8
COc1ccccc1N(C)S(=O)(=O)c1ccc(C(=O)NC(C)(C)C)cc1,27.3,0.7,72.8*,-1.5,0.3,-11.8
Cc1nc2ccc(S(=O)(=O)NCC(=O)NCc3ccc4c(c3)OCO4)cc2s1,49.4,0.5,38.3,-23.1,0.6,x
O=C(COc1ccccc1)N1CCN(C(=O)c2ccc([N+](=O)[O-])cc2)CC1,x,x,x,x,x,-5.8
COc1ccccc1N1CCN(C/C(O)=C(\C#N)c2nc(-c3ccccc3)cs2)CC1,18.7,0.8,45.7,-7.4,0.5,-2.7
COc1cc(NC(=O)CSc2nc(C)cs2)cc(OC)c1,95.8*,0,52.5*,1.4,0.5,-8.9
Cn1cnnc1SCC(=O)c1cc2ccccc2oc1=O,0.5,1,15.0,0.0,0.8,-20.7
Cc1cccc(C)c1-n1nnnc1SCSc1nnnn1-c1c(C)cccc1C,33.0,0.7,77.1*,0.9,0.2,17.5
O=S(=O)(c1ccc(NC(=S)NCc2ccco2)cc1)N1CCCC1,x,x,x,x,x,-2.6
COc1ccc(Oc2cc(C)c3cccc(C)c3n2)cc1,4.2,1,7.8,-5.6,0.9,-1.6
CC1CCCN(Cc2nc3c(c(=O)n(C)c(=O)n3C)n2Cc2c(F)cccc2Cl)C1 (stereo not given),10.3,0.9,8.9,x,0.9,-1.3
O=C1CCCN1CC(CN1CCOCC1)Sc1nc2ccccc2c(=O)n1-c1ccccc1 (stereo not given),88.1*,0.1,92.8*,x,0.1,x
CC(=O)c1ccc(N2CCN(C(=O)Cn3c(=S)[nH]c4ncccc4c3=O)CC2)cc1,x,x,x,x,x,-37.7
CCOCc1nnc(NC(=O)c2ccco2)s1,-7.8,1.1,-8.7,3.6,1.1,-26.7
CCOC(=O)CSc1nc2cccnc2n1C,x,x,x,x,x,-44.6
COc1cccc2c(=O)cc(C)n(CC(=O)Nc3ccccc3C)c12,16.0,0.8,14.3,-17.4,0.9,7.1
CCOC(=O)c1sc2nccc(N(C)C)c2c1N=CNOC,5.9,0.9,50.3*,7.5,0.5,10.5
COc1ccc(Br)cc1CNC(=O)Nc1cccs1,75.6*,0.2,66.6*,-9.6,0.3,1.9
COc1ccc(C(=O)OCCNC(=O)c2c(Cl)nc3ccccn23)cc1,75.0*,0.3,44.6,-13.8,0.6,60.3*
CCOc1ccccc1NC(=O)CCC(=O)O,22.2,0.8,21.0,x,0.8,-33.1
COc1cccc(CNC(=O)c2cccc(Br)c2)c1,x,x,x,x,x,13.6
CC(C)Sc1nc2sc3c(c2c2nnc(SCC(=O)NCc4ccco4)n12)CCCC3,77.4*,0.2,93.7*,-24.7,0.1,x
OCCCc1nc2n(n1)C(c1ccccc1Cl)C=C(c1cccs1)N2 (stereo not given),39.4,0.6,50.9*,14.7,0.5,-7.5
